CYP2C9 activ: CYP2C9 (human) activation | P11712 | activation factor at 5 µM | recombinant CYP2C9, luciferin-H conversion, luminescence; active compounds read high; factor 1 = untreated enzyme, 0 = blocked | hit rate 1.4% among 96,000;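 active = activation factor of 2 or more for CYP2C9 at a 5 µM dose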;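 note: 0 = sulfaphenazole-blocked wells and 1 = vehicle-only wells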
PTK2B oligo ant: Pyk2 (human) oligomerization antagonism. Q14289. Q293 cells, Pyk2 FERM NanoBiT luminescence; active compounds read low. z-score (the deposit names both 25 µM and 10 µM). hit rate 0.83% among 99,000;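 active = Z-score of -3 or lower, scaled per plate to the spread of control and sample wells; inactive = z-score above -3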;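 note: negative z-score means lost luminescence so less FERM oligomerization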
CYP2C19 activ: activators of human cytochrome P450 2C19 | P33261 | recombinant CYP2C19, luciferin-H EGE luminescence; active compounds read high; 0 = fully inhibited enzyme, 1 = untreated enzyme | activation factor at 5 µM | 96,000 tested, under 10 active | AID 1025;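 active = activation factor of at least 2 at 5 µM in the primary screen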;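 note: 0 = wells with 2.5 mM tranylcypromine and 1 = vehicle-only wells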
CYP2C19 inhib: blocks human cytochrome P450 2C19 | hit rate 21% among 96,000 | CYP2C19 Supersomes, luciferin-H EGE luminescence, 30 min | inhibition, % at 5 µM | AID 778 | P33261;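 active = CYP2C19 inhibition above a set limit at 5 µM in the primary screen, cut at about 50% in these data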;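 note: plate controls were negative control wells for no effect and 2.5 mM tranylcypromine positive control for full effect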
CYP2C9 inh: human CYP2C9 inhibition; P11712; CYP2C9 Supersomes, luciferin-H conversion, luminescence; inhibition, % at 5 µM; hit rate 20% among 96,000;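 active = blocking of liver enzyme CYP2C9 beyond about 50% at 5 µM, limit read from the data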
Cav3 T inh: blocks human Cav3.2 T-type calcium channel. Cav3.2-expressing cells, Fluo-4 calcium fluorescence FDSS; active compounds read low. hit rate 4% among 100,000. AID 449739. B-score at 10 µM;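 active = single-dose well whose peak fluorescence ratio is a statistical outlier from its plate by either plate-standardised score or position-corrected B-score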
Target sequence (O95180 whole entry, looked up): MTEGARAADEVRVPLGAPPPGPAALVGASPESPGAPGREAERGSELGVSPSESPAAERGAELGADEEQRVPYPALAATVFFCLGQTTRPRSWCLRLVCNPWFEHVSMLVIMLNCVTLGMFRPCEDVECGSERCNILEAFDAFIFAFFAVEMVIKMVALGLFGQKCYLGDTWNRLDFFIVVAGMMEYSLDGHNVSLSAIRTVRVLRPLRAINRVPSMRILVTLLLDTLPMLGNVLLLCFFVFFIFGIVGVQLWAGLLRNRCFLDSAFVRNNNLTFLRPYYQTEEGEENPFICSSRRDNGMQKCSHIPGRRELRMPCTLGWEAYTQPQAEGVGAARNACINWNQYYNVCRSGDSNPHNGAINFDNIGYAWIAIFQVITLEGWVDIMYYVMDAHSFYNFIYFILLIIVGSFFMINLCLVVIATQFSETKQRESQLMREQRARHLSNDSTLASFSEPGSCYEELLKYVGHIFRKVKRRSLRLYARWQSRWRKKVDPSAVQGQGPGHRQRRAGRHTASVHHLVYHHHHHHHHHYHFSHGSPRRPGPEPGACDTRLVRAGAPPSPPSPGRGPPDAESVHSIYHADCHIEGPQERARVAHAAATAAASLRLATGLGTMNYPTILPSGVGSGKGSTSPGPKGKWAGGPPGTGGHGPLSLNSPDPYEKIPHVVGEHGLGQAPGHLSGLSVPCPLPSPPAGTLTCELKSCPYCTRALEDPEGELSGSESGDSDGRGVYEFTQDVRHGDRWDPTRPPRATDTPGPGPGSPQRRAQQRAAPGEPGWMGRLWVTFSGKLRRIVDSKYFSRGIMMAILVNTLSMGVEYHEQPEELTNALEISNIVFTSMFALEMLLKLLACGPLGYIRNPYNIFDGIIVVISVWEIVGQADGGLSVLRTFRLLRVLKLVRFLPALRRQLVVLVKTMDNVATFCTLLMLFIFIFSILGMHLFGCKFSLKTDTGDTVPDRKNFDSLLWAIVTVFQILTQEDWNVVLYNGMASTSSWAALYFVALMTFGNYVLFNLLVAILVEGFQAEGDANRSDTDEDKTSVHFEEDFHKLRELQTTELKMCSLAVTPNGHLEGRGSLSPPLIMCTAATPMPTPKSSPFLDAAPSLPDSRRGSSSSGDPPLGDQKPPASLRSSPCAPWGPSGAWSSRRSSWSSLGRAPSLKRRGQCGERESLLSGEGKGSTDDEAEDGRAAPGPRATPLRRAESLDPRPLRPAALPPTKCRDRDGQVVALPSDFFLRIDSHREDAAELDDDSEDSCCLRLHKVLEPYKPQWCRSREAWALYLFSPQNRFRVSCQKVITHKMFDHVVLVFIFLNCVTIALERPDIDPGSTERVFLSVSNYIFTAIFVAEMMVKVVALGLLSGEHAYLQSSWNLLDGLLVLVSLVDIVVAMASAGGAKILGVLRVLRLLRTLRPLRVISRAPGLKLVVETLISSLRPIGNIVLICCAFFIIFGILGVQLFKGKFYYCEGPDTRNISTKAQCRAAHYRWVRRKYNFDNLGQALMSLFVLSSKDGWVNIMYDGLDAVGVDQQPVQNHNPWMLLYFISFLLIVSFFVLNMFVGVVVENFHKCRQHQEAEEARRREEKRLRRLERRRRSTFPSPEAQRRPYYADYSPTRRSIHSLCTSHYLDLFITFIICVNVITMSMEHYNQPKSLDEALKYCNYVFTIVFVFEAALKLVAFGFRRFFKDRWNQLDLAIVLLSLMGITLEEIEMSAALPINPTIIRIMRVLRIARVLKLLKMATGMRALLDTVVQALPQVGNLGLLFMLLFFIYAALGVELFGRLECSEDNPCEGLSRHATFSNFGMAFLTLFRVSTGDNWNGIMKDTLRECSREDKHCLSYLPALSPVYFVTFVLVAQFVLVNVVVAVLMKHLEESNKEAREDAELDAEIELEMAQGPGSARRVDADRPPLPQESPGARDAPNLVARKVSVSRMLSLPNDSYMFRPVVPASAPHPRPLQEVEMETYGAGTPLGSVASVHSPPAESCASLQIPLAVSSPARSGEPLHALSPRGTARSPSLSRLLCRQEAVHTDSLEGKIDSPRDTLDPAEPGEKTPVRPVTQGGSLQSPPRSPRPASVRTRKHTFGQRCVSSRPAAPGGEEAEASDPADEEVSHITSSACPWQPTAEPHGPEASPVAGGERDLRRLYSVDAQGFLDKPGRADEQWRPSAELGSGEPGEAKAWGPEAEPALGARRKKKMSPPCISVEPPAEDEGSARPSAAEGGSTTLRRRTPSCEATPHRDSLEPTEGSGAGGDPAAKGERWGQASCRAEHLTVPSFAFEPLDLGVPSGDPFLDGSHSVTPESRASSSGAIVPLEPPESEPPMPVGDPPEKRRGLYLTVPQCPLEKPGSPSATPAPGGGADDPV
Numbers without * were called inactive. The list is not random: actives were taken first. Their share in the collection is about 27%.

`CCCn1nc2cc(C(=O)NCc3ccc(C)cc3)ccc2c1OC` gave CYP2C9 activ 0.9, CYP2C19 activ 1, CYP2C19 inhib 3, CYP2C9 inh 7 and Cav3 T inh -0.0089.
For Clc1ccc(CN(Cc2ccccc2)C(c2cccs2)c2nnnn2C2CCCC2)cc1 (stereo not drawn) the results were CYP2C9 activ 0.9, PTK2B oligo ant 0.6, CYP2C19 activ 0.9, CYP2C19 inhib 8, CYP2C9 inh 9 and Cav3 T inh -2.1.
COc1ccc(N2CCN(C(c3cccc(OC)c3OC)c3nnnn3C3CCCC3)CC2)cc1 (stereo not drawn) was read as CYP2C9 activ 0.3, PTK2B oligo ant -2.6, CYP2C19 activ 0.2, CYP2C19 inhib 80*, CYP2C9 inh 73* and Cav3 T inh -5.4*.
O=C(c1cccs1)N1CCN(CCc2ccccc2)CC1 was read as CYP2C9 activ 0.6, PTK2B oligo ant -0.17, CYP2C19 activ 0.2, CYP2C19 inhib 79*, CYP2C9 inh 43 and Cav3 T inh 0.23.
C=CCNC(=O)C(=O)NN=C1CCN(C)CC1 was read as CYP2C9 activ 1, PTK2B oligo ant 0.61, CYP2C19 activ 1.1, CYP2C19 inhib -8, CYP2C9 inh -4 and Cav3 T inh 0.96.
For COc1ccc2[nH]c(=O)c(CN(CCc3ccccc3)Cc3nnnn3CC3CCCO3)cc2c1 (stereo not drawn) the results were CYP2C9 activ 0.9, PTK2B oligo ant 0.82, CYP2C19 activ 0.3, CYP2C19 inhib 68*, CYP2C9 inh 14 and Cav3 T inh -1.8.
`CCOCCCNc1ncc2c(n1)CC(c1ccc(C)cc1)CC2=O` (stereo not drawn) gave CYP2C9 activ 0.4, PTK2B oligo ant 1.8, CYP2C19 activ 0.6, CYP2C19 inhib 41, CYP2C9 inh 59* and Cav3 T inh -0.65.
For Cc1ccc2c(c1)c1cccc3c1n2CCN3CCC(N)=O the results were CYP2C9 activ 0.3, PTK2B oligo ant -0.28, CYP2C19 activ 0.7, CYP2C19 inhib 31, CYP2C9 inh 74* and Cav3 T inh 0.0021.
`Cc1ccc(CCNC(=O)C2CCN(c3nn4c(=O)cc(C)nc4s3)CC2)cc1` gave CYP2C9 activ 0.7, PTK2B oligo ant -0.37, CYP2C19 activ 0.8, CYP2C19 inhib 21, CYP2C9 inh 28 and Cav3 T inh 0.43.
O=C(OCC(=O)N1CCCc2ccccc21)c1ccc(Br)o1 was read as CYP2C9 activ 0.5, PTK2B oligo ant 0.65, CYP2C19 activ 0.1, CYP2C19 inhib 85*, CYP2C9 inh 51* and Cav3 T inh -0.29.
Screening CC(C)C(=O)Nc1cccc(C(=O)NCc2ccc3c(c2)OCO3)c1 returned PTK2B oligo ant 1.3 and Cav3 T inh -0.065.
Screening CC(C)CCn1cnc2c(cnn2-c2ccc(Cl)cc2)c1=O returned CYP2C9 activ 0.3, PTK2B oligo ant 2.4, CYP2C19 activ 0.7, CYP2C19 inhib 32, CYP2C9 inh 71* and Cav3 T inh -0.0083.
For CC1=C(C(=O)OCc2ccccc2)C(c2cccnc2)n2ncnc2N1 (stereo not drawn) the results were CYP2C9 activ 0.9, PTK2B oligo ant 1.3, CYP2C19 activ 0.7, CYP2C19 inhib 35, CYP2C9 inh 13 and Cav3 T inh -0.28.
NC(=O)C1(N2CCCCC2)CCN(Cc2ccc(F)cc2)CC1 was read as CYP2C9 activ 1, PTK2B oligo ant 2.2, CYP2C19 activ 0.9, CYP2C19 inhib 13, CYP2C9 inh -2 and Cav3 T inh -4.2*.
For N=C1C(c2nc3ccccc3c(=O)[nH]2)=C(O)CN1CCc1ccccc1 the results were CYP2C9 activ 0.4, CYP2C19 activ 0.4, CYP2C19 inhib 63*, CYP2C9 inh 60* and Cav3 T inh -0.48.
`C=CCn1c(C)cc(C(=O)CSc2nc3ccccc3c(=O)[nH]2)c1C` gave CYP2C9 activ 0.7, PTK2B oligo ant 0.2, CYP2C19 activ 0.8, CYP2C19 inhib 24, CYP2C9 inh 28 and Cav3 T inh 0.78.
`Cc1c(NC(=O)c2ccc(N3CCCC3)c([N+](=O)[O-])c2)cccc1-c1nc2ccccc2s1` gave CYP2C9 activ 0.4, PTK2B oligo ant -0.71, CYP2C19 activ 0.8, CYP2C19 inhib 18, CYP2C9 inh 56* and Cav3 T inh -4.6*.
`COc1cc2c(cc1NC(=O)CN1CCN(S(=O)(=O)c3ccccc3F)CC1)oc1ccccc12` gave CYP2C9 activ 0.7, PTK2B oligo ant 1.2, CYP2C19 activ 0.8, CYP2C19 inhib 18, CYP2C9 inh 29 and Cav3 T inh -0.31.
Screening COc1cccc(-n2c(COc3ccc(C)cc3)nnc2SCC(N)=O)c1 returned CYP2C9 activ 0.8, PTK2B oligo ant 0.78, CYP2C19 activ 0.3, CYP2C19 inhib 67*, CYP2C9 inh 23 and Cav3 T inh 0.64.
For CCOC(=O)N1CCN(C(=O)c2cccn3c(=O)c4cc(Cl)ccc4nc23)CC1 the results were CYP2C9 activ 0.6, PTK2B oligo ant 0.66, CYP2C19 activ 0.7, CYP2C19 inhib 27, CYP2C9 inh 40 and Cav3 T inh 0.64.
COc1ccc(N(C(=O)c2ccco2)S(=O)(=O)c2cccc([N+](=O)[O-])c2)cc1 was read as CYP2C9 activ 0.9, PTK2B oligo ant -1.3, CYP2C19 activ 0.9, CYP2C19 inhib 7, CYP2C9 inh 9 and Cav3 T inh 0.6.
Screening Cc1ccc(NC(=O)Cn2c(=O)oc3cc(S(=O)(=O)N4CCC(C)CC4)ccc32)cc1C returned CYP2C9 activ 0.3, CYP2C19 activ 1, CYP2C19 inhib 5, CYP2C9 inh 67* and Cav3 T inh -5.9*.
O=C(c1ccco1)N1CCN(C(c2ccccc2)c2nnnn2C2CCCC2)CC1 (stereo not drawn) was read as PTK2B oligo ant 1.4 and Cav3 T inh 1.7.
COC(=O)[C@@H](NC(=O)NCc1ccccc1Cl)C(C)C was read as CYP2C9 activ 1, PTK2B oligo ant 0.83, CYP2C19 activ 0.6, CYP2C19 inhib 45, CYP2C9 inh 2 and Cav3 T inh 1.3.
`Cc1c(S(=O)(=O)N2CCc3ccccc3C2)c(=O)n(C)c(=O)n1C` gave CYP2C9 activ 1, CYP2C19 activ 0.9, CYP2C19 inhib 12, CYP2C9 inh -5 and Cav3 T inh -0.17.
CCOc1ccc(NC(=O)Nc2ccc3nccnc3c2)cc1 was read as CYP2C9 activ 0.8, PTK2B oligo ant -0.79, CYP2C19 activ 1, CYP2C19 inhib 1, CYP2C9 inh 19 and Cav3 T inh -0.26.
`c1ccc2nc(-c3ccncc3)ccc2c1` gave CYP2C9 activ 0.6, PTK2B oligo ant 1.1, CYP2C19 activ 0.3, CYP2C19 inhib 68*, CYP2C9 inh 36 and Cav3 T inh 0.29.
Screening CCCCC1=CC2=CC(=O)C(C)(OC(=O)c3ccco3)C(=O)C2=CO1 (stereo not drawn) returned Cav3 T inh -0.15.
Cc1cc(NC(=O)C2CCC2)n(-c2ccccn2)n1 was read as CYP2C9 activ 3*, PTK2B oligo ant 0.28, CYP2C19 activ 0.6, CYP2C19 inhib 38, CYP2C9 inh -195 and Cav3 T inh 0.44.

Assay outcomes: PubChem, several laboratories
